This is a sample that favours compounds with a hit; in the whole collection about 6.4% have one here.
RORgamma inh: inhibitors of mouse ROR gamma transcriptional activity; P51450; Drosophila S2 Gal4-RORgamma UAS-luciferase reporter, 20 h; Potency, µM (highest dose often 53.6 µM), inactives show at the highest dose activity change, negative = inhibition, hits mostly inhibitors; actives 5.4% (n = 310,000); AID 2551; further: nearly all actives have a fitted effect of over 60% in size
Target sequence (P51450 whole entry, looked up, the tested form may be a part): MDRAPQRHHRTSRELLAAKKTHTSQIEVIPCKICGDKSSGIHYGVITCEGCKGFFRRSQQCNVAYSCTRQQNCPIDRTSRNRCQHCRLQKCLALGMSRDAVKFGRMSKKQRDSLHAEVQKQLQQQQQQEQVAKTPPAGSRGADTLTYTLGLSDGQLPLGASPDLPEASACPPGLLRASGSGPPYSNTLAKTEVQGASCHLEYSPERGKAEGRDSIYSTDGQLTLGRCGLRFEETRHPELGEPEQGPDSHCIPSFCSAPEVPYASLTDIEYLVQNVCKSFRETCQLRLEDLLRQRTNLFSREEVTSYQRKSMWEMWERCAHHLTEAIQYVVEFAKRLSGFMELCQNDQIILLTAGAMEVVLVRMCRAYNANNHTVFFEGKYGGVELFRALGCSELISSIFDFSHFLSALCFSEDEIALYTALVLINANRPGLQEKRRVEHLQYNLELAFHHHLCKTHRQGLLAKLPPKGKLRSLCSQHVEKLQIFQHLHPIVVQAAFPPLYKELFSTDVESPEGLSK
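Stable Schneider cell line, Gal4 DNA-binding domain fused to ROR gamma, UAS-luciferase. Cmpd 1 hr RT → CuSO4 700 uM final → 20 hr RT → luciferase reagent 10 min → luminescence.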
KinaseGlo FLuc: counter-screen: inhibitors of Kinase-Glo firefly luciferase; actives 0.28% (n = 200,000); Potency, µM (titrated, usually from 38.3 µM), without a hit: at the highest dose activity change, negative = inhibition, hits mostly inhibitors; AID 1379; Kinase-Glo luciferase, ATP luminescence, 8 min; Q27757; further: nearly all actives have a fitted effect of over 60% in size
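Compound is pinned into ATP-containing buffer (10 uM ATP, imidazole pH 7.2, 7 mM MgCl2). Kinase-Glo luciferase reagent is then added. Light output is recorded following an 8-min room-temperature incubation.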
Gal4-VP16 FLuc: counter-screen for ROR gamma inhibitors: Gal4-VP16 reporter; Drosophila S2 Gal4-VP16 UAS-luciferase, luminescence, 20 h; Potency, µM (highest dose often 53.6 µM), for the others: at the top dose activity, negative = inhibition, hits mostly inhibitors; actives 3.5% (n = 310,000); AID 2546;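 further: Gal4-VP16 expression switched on by copper sulfate through the metallothionein promoter; nearly all actives have a fitted effect of over 50% in size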
The depositor's hits bear a star; ? = inconclusive; . = not tested or not shown; [ ] = remark or other dose. The call rests on the fitted dose curve; in most records, active means well fitted curve in the direction sought with a large enough effect; inconclusive means small, poorly fitted or top-dose-only effect, or another doubt; inactive means no such curve, though single readings can be large; an effect the other way counts as inactive or inconclusive. On the % scale 0 is the no-effect control and ±100 the full control effect; potency means the concentration at half of the fitted maximal effect.

SMILES | RORgamma inh | KinaseGlo FLuc | Gal4-VP16 FLuc
CC(C)C[C@H](NC(=O)[C@H](CO)NC(=O)[C@@H]1CCCN1C(=O)[C@H](Cc1ccc(O)cc1)NC(=O)[C@H](CC(C)C)NC(=O)[C@H](CC(C)C)NC(=O)[C@@H]1CCCN1C(=O)[C@@H](NC(=O)[C@H](CO)NC(=O)[C@H](CO)NC(=O)[C@H](CO)NC(=O)[C@H](CO)NC(=O)[C@@H]1CCCN1C(=O)[C@@H](NC(=O)[C@@H](N)CO)C(C)C)[C@@H](C)O)C(=O)N[C@@H](C)C(=O)N[C@@H](CC(C)C)C(=O)N1CCC[C@H]1C(=O)N[C@@H](C)C(=O)N1CCC[C@H]1C(=O)O | 7.8% | . | -4.8%
Cc1ccc(OCC(=O)c2cc(C)c(C)cc2C)c([N+](=O)[O-])n1 | 11.2µM* | -1.7% | ?
Cc1ccc(NC(=S)NCc2cccnc2)cc1 | -1.8% | 4.0% | 8.6%
CN1CCN(C(=O)/C(=C/c2ccccc2F)NC(=O)c2ccccc2)CC1 | 23.6% | . | -6.3%
CC(O)Cc1cn([C@@H](CCCCNC(=O)OC(C)(C)C)C(=O)N2CCN(C(=O)OC(C)(C)C)CC2)nn1 (some centres undefined) | 7.5% | . | -2.0%
COc1ccccc1NC(=O)Nc1cc(F)ccc1F | 31.7% | -0.1% | -8.7%
O=c1c2oc3ccccc3c2[nH]c(=S)n1-c1ccc(F)cc1 | 3.98µM* | 1.0% | ?
CC12CC3CC(C)(C1)CC(C(=O)NNC(=O)c1ccncc1)(C3)C2 | 5.2% | . | -5.7%
CC(C)N=C1NN=C(c2ccc(F)cc2)CS1 | 7.08µM* | 10µM* | ?
O=S(=O)(Nc1ccc(Cl)cc1)c1ccc(N2CCOCC2)c(NC(=S)NC2CC2)c1 | 44.5% | -1.0% | 0.4%
CCc1ccccc1Nc1nn2c(=O)c3ccc(C(=O)NCc4ccccn4)cc3nc2s1 | ? | . | -0.8%
O=C1/C(=C/c2ccccn2)COc2ccccc21 | -25.6% | -29.8% | -15.5%
Cc1cc(C)cc(-n2c3nc4ccccc4nc3c3c(=O)n(Cc4ccco4)cnc32)c1 | 11.2µM* | 0.4% | 11.2µM*
Cc1nc(NC(=O)CSc2cc(C)c3ccccc3n2)c(Cl)cc1Cl | 2.51µM* | . | ?
CC1=NN(C(=O)c2ccc(Cn3nc(C)cc3C)o2)C(O)(C(F)(F)F)C1 (centres undefined) | 6.31µM* | -3.8% | 5.62µM*
Cc1ccc(Cl)cc1 | 2.5% | . | 3.2%
CCn1c2ccccc2c2cc(/C=N/NC(=O)c3ccc(O)cc3)ccc21 | -2.4% | -1.7% | -18.5%
O=C(Nc1ccc(-c2cn3ccsc3n2)cc1)C1CC1 | ? | -26.1% | ?
Cc1ccc(-c2ccc(C3C(C#N)=C(N)Oc4n[nH]c(C)c43)o2)cc1 (centres undefined) | 30.3% | -2.3% | 11.2µM*
Fc1ccccc1Oc1nc(-c2ccncc2)nc2ccccc12 | -27.5% | . | 1.5%
N#C/C(=C(/O)c1cccs1)c1nnc2n1CCCCC2 | 10µM* | -0.3% | ?
Cc1c(-n2c(SCC(N)=O)nc3ccccc3c2=O)c(=O)n(-c2ccccc2)n1C | -7.6% | -0.2% | -5.3%
C=CC1=C2C=C(C3CC3)N(CCCCO)C=C2C(=O)C(C)(OC(=O)c2ccco2)C1=O (centres undefined) | . | -2.4%[7.66 µM] | .
O=c1[nH]c2ccc(NC(=S)Nc3ccc(F)cc3)cc2[nH]1 | -63.8% | . | -1.3%
N#CC1=C(SCC(=O)Nc2ccc(C(=O)O)cc2)NC(=O)CC1c1ccco1 (centres undefined) | -4.9% | . | 7.5%
SMILES | RORgamma inh | KinaseGlo FLuc | Gal4-VP16 FLuc
O=C(CCC(=O)OCC(=O)c1ccccc1)Nc1cccc2cccnc12 | 2.4% | -0.1% | -12.7%
COC(=O)c1cc(-c2cccs2)[nH]n1 | -9.9% | 2.6% | 1.9%[10 µM]
CCNC(=S)/N=C(\N)Nc1nc(C)c2cc(C)ccc2n1 | -2.5% | . | -1.7%
CC(=O)Nc1ccc(OCC(O)Cn2nc(C)c(Br)c2C)cc1 (centres undefined) | ? | 1.1% | 1.1%
S=C(Nc1ccc(Nc2ccccc2)cc1)NC1CCCCCC1 | 1.26µM* | 1.8% | ?
CCCCOc1ccc(C(=O)C(CN2CCOCC2)c2ccccc2)cc1 (centres undefined) | ? | -0.6% | ?
C=C1C(=O)[C@@]23[C@H](O)C[C@@H]4C(C)(C)CC[C@H](O)[C@@]4(C)[C@@H]2CC[C@@H]1[C@H]3O | 2.82µM* | -1.3% | 5.62µM*
CCOc1ccc(-c2[nH]ncc2Oc2cccc(OC)c2)c(O)c1 | 11.2µM* | -1.7% | ?
CC(CCc1ccccc1)NC(=O)Cc1ccccc1 (centres undefined) | 4.0% | -0.8% | 14.0%
O=C(c1cn2ccccc2n1)N1CCCC(Nc2ccc(F)c(F)c2)C1 (centres undefined) | -0.6% | . | 16.3%
Cn1c(=O)c(-c2cc(F)cc(F)c2)nc2cnc(Nc3ccccc3)nc21 | 10µM* | . | ?
Cc1cc(C(=O)Nc2ccc(N3CCOCC3)c(Cl)c2)c(C)o1 | 3.16µM* | . | -23.8%
COc1ccc(-c2ccc(C3C4C=CCC(C)C4C(=O)N3Cc3ccccc3)c(F)c2)cc1OC (centres undefined) | 40.3% | . | -3.4%
CN(CCO)Cc1ncccc1O | . | -1.1%[7.66 µM] | .
Cc1ccccc1Cn1c(=N)n(CC(=O)c2ccc([N+](=O)[O-])cc2)c2ccccc21 | -21.1% | -1.8% | -1.8%
O=C(CSc1nncn1-c1ccccc1)Nc1ccc(F)cc1F | 10.7% | . | 7.5%
Cc1cccc(NC(=S)NN2CCOCC2)c1C | 11.2µM* | -0.8% | 1.6%
CC(/C=C/c1cccc([N+](=O)[O-])c1)=N\NC(=O)c1ccncc1 | 5.01µM* | -2.3% | 10µM*
CCCc1ccc(Oc2cn[nH]c2-c2ccc(O)c(C)c2O)cc1 | ? | -2.2% | ?
O=c1c2ccccc2nc(N/N=C/c2c(O)ccc3ccccc23)n1O | 0.891µM* | -5.7% | 12.6µM*
COc1ccc(/C=N/Nc2nc(N3CCCC3)nc(N3CCCC3)n2)cc1O | 11.2µM* | -1.5% | -7.6%
NC(N)=NC(N)=Nc1ccccc1 (tested in a mixture with another compound) | . | 0.0%[7.66 µM] | .
COc1cccc(C(C(=O)NC2CCCC2)N(C(=O)c2ccco2)c2ccc(C(C)=O)cc2)c1OC (centres undefined) | -17.3% | . | -7.4%
C/C(=N\NC(=O)C1COc2ccccc2O1)c1ccc(N2CCOCC2)cc1 (centres undefined) | -0.7% | 0.3% | -7.4%
CCOC(=O)C(NC(=O)c1cccnc1)(Nc1cccc(C)n1)C(F)(F)F (centres undefined) | -1.2% | -4.5% | 8.8%
SMILES | RORgamma inh | KinaseGlo FLuc | Gal4-VP16 FLuc
C/C(=C\C=C\c1ccccc1)C(=O)c1c(C)cc(C)[nH]c1=O | -9.1% | -0.2% | 8.5%
C=C(C)C1CC=C(C)/C(=N/NC(=O)c2ccc(NC(=O)c3cccc(C)c3)cc2)C1 (centres undefined) | 18.7% | -0.4% | 0.9%
CCN(CC)S(=O)(=O)c1ccc(NN=C2CCN(C)CC2)c([N+](=O)[O-])c1 | -16.9% | 3.4% | -0.2%
COc1ccc(NC(=O)c2n[nH]c(=O)c3ccccc23)cc1S(=O)(=O)N1CCCCC1 | 33.5% | 2.1% | -22.3%
CC1(C)CC[C@]2(C(=O)O)C(O)C[C@@]3(C)C(=CCC4[C@@]5(C)CCC(O)C(C)(C)C5CC[C@@]43C)C2C1 (some centres undefined) | 1.41µM* | -2.7% | -28.8%
COC(=O)C1=C[C@@H](C(=O)OC)[C@@H]2C3=C(C(=O)[C@@]2(C)NC(=O)c2ccccc2)[C@H](C)[C@@H]2C(=O)N(Cc4ccccc4)C(=O)[C@@H]2[C@@H]3C1 | 5.8% | . | -7.7%
Oc1c(C(c2ccc(Cl)cc2)N2CCCC2)cc(Cl)c2cccnc12 (centres undefined) | 1.41µM* | 1.2% | ?
Cc1cc(SCC(=O)Nc2cccnc2Cl)nc2ccccc12 | -3.6% | 1.6% | 17.3%
Cc1c(C(=O)N2CCOCC2)c(S(=O)(=O)Nc2ccccc2)c(C)n1C | 0.9% | . | -12.1%
Cc1ccc(S(=O)(=O)/N=C2\C=C(Nc3cccc(C(=O)O)c3)C(=O)c3ccccc32)cc1 | 15.8µM* | . | ?
CNc1ccc(Br)cc(C(=O)/C=C/c2cc(OC)ccc2OC)c1=O | 2.7% | -1.7% | -19.2%

Bioassay records (PubChem)
